From PubChem
JMJD2A Tudor inh: inhibitors of human JMJD2A Tudor domain; AlphaScreen JMJD2A-Tudor / H3K4me3 peptide binding; Potency, µM (highest dose often 114 µM), for the others: top-dose activity change, negative = inhibition, hits mostly inhibitors; 4.4% of 390,000 active; note: % is set by controls: 0 for no effect and ±100 for the full control effect; nearly all actives have a fitted effect of over 50% in size
HP1b chromo inh: blocks HP1-beta chromodomain binding to methylated histone tails; P83916; AID 540317; Potency, µM (titrated, usually from 114 µM), inactives show at the top dose activity change, negative = inhibition, most hits filed as inhibitors; AlphaScreen HP1-beta / biotin-H3K9me3 peptide binding; 0.56% of 390,000 active; note: nearly all actives have a fitted effect of over 70% in size
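AlphaScreen: HP1-beta (50 nM) preformed 30 min with biotin-H3(1-18)K9me3 peptide (50 nM) in PBS pH 7.4, 0.01% Tween-20. Compound added for 30 min at RT, then streptavidin donor/nickel chelate acceptor beads (10 ug/mL) for 30 min.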
BAZ2B block: BAZ2B (human) inhibition; Q9UIF8; AlphaScreen BAZ2B-H3K14Ac peptide displacement; Potency, µM (series often up to 114 µM), without a hit: at the top dose activity change, negative = inhibition, usual class: inhibitors; 4.4% of 360,000 active; AID 504333; note: % is set by controls: 0 for no effect and ±100 for the full control effect; nearly all actives have a fitted effect of over 60% in size
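BAZ2B (50 nM) with biotin-H3(5-23)K14Ac peptide (50 nM) in PBS pH 7.4, 0.01% Tween-20, preformed 30 min, then compound 30 min at room temperature; top concentration 110uM. AlphaScreen streptavidin donor/nickel chelate acceptor beads (10 ug/mL final), 20 min dark, signal read.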
Sfp inh: inhibitors of Bacillus subtilis Sfp phosphopantetheinyl transferase; AID 1490; Potency, µM, for inactives: largest response in the series, negative = inhibition, actives largely listed as inhibitors; Biochemical Sfp PPTase activity, qHTS; Q9F4F7; 3.5% of 310,000 active;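 note: the enzyme is Sfp with the accession as filed and its product quenches rhodamine fluorescence; 0% = enzyme reaction without inhibitor and -100% = no enzyme wells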
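Fluorescence-quenching assay with 15 nM Sfp, 5 uM rhodamine-CoA and 12.5 uM BHQ-2-labelled ybbR peptide in pH 7.6 Hepes/MgCl2 buffer. Enzyme was pre-incubated with compound for 15 min at room temperature. Rate was taken from the 30-min fluorescence change (525/598 nm).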
G9a inh: inhibitors of human histone lysine methyltransferase G9a | Q96KQ7 | G9a H3K9 monomethylation, AlphaScreen, 2 h | Potency, µM (top dose mostly 102 µM), inactives show top-dose activity, negative = inhibition, usual class: inhibitors | 8.8% of 350,000 active | AID 504332; note: % is set by controls: 0 for no effect and ±100 for the full control effect; nearly all actives have a fitted effect of over 75% in size
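G9a (20 nM) was preincubated 15 min with compound, then reacted 2 h at room temperature with 500 nM biotin-H3K9 peptide and 20 µM SAM. Monomethyl-H3K9 detected by AlphaScreen using anti-H3K9me1 antibody.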
PLK1 PBD inh: inhibitors of human PLK1 polo-box domain binding; P53350; Plk1 PBD binding of FITC phosphopeptide, fluorescence polarization; Potency, µM, without a hit: max response, negative = inhibition, most hits filed as inhibitors; 2.8% of 360,000 active; note: series mostly up to about 57 µM; % is set by controls: 0 for no effect and ±100 for the full control effect; nearly all actives have a fitted effect of over 65% in size
Target sequence (P53350 whole entry, looked up, the tested form may be a part): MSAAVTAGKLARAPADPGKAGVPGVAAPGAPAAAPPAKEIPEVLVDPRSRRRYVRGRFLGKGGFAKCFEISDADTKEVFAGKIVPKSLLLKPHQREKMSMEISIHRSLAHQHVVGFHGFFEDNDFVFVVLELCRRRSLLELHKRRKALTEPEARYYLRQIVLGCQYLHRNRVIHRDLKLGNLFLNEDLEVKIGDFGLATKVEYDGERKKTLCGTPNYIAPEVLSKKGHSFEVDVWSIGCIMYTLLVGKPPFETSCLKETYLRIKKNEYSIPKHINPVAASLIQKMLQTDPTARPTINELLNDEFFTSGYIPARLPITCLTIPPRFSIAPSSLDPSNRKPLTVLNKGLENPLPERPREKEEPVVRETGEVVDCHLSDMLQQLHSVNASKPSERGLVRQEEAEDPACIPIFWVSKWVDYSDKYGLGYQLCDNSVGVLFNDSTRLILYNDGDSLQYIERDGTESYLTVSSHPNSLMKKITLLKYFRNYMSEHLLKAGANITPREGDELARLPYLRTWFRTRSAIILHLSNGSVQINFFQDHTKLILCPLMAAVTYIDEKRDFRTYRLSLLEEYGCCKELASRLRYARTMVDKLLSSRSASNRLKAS
Numbers without * were called inactive; u = inconclusive; x = no result shown; [ ] = remark or other dose. Hits are enriched below; roughly 12% of the tested compounds scored in any of these assays. Calls come from the whole dose curve; as a rule, active = well fitted curve in the direction sought with a large enough effect; inconclusive = small, poorly fitted or top-dose-only effect, or another doubt; inactive = no such curve, though single readings can be large; an effect the other way counts as inactive or inconclusive. Potency is the fitted concentration of half-maximal effect.

SMILES | JMJD2A Tudor inh | HP1b chromo inh | BAZ2B block | Sfp inh | G9a inh | PLK1 PBD inh
CCc1ccc(OCC(=O)O/N=C(\N)c2ccncc2)c(Br)c1 | 9% | 46% | -5% | -2% | -102% | -14%
Clc1nc(NCC2CCCO2)c2[nH]cnc2n1 (stereo not given) | -7%[57.1 µM] | 18%[57 µM] | x | x | x | x
CCCCNc1nc(C#N)nc(Nc2ccccc2)n1 | -2% | x | x | x | x | x
CSS(=O)(=O)c1cccc2cccnc12 | 3.2µM* | 3% | 14µM* | 20µM* | 0.28µM* | 2.4µM*
CS(=O)(=O)N1CCc2cc(-c3csc(NCC4CCCO4)n3)ccc21 (stereo not given) | -23% | 20% | -6% | 50µM* | 5.6µM* | u
COc1ccc(-c2nc3ccccc3c(=O)n2Cc2ccco2)cc1COc1ccc(NC(C)=O)cc1 | -21% | x | x | x | x | x
CC(C)c1ccc(CNC(=O)C(=O)NCCCn2ccnc2)cc1 | -27% | 14% | 50µM* | 5% | 0%[59 µM] | -3%
Cc1coc2c1c(C)cc1oc(=O)c(CC(=O)NCc3ccc(Cl)cc3)c(C)c12 | -8% | 39% | -3% | x | -1%[59 µM] | x
C/C(=N\Nc1nc(C)cc(=O)[nH]1)C1CC1 | 18µM* | 41% | 16% | 40µM* | 7.9µM* | 2%
c1ccc2cc(OCCCn3ccnc3)ccc2c1 | 4µM* | u | 50µM* | -12% | 25µM* | -22%
O=C(CN1CCN(S(=O)(=O)c2ccc(F)c(Cl)c2)CC1)N1CCOCC1 | 11% | 39% | -3% | x | 1.1µM* | 3%
CCN(CC)C(=O)COC(=O)c1cc(-c2ccco2)nc2ccccc12 | 56µM* | u | 22µM* | -8% | 4µM* | u
COc1cc(OC)c2c(C)cc(=O)oc2c1C(CCN1CCOCC1)c1ccc(N(C)C)cc1 (stereo not given) | 50µM* | u | 40µM* | -10% | -4%[12.7 µM] | -6%
Cc1ccccc1C(=O)N/N=C1/SCC(=O)N1Cc1ccccc1 | -15% | 11% | -20% | 16% | -9% | -3%
CC(=O)Nc1ccc(NC(=O)CCCSc2nc3ccccc3[nH]2)cc1 | -5% | 10% | -17% | -19% | 10%[12.7 µM] | -18%
O=C(CSc1nnc(-c2cccs2)n1Cc1ccco1)Nc1ccc2c(c1)OCO2 | -32% | 16% | u | u | -41%[12.7 µM] | -3%
O=S1(=O)CCN(Cc2ccc(Cl)c(Cl)c2)CC1 | -3% | 16% | -2% | 12% | 2%[12.7 µM] | -4%
COCCCNC(=O)C(=O)NCC(c1ccc2c(c1)OCO2)N1CCOCC1 (stereo not given) | -17% | 12%[57 µM] | -2% | x | 4%[59 µM] | x
Cc1nc2c(C)cccc2c(SC(=N)N)c1CC=C(Cl)Cl | u | 59% | u | u | 7.9µM* | u
CC(C)(C)OC(=O)N1CCC(c2c(C(=O)NCc3ccco3)cnn2-c2ccc(F)cc2F)CC1 | -16% | 24% | 5%[57.1 µM] | x | -41%[59 µM] | x
COc1cccc(C(=O)C(C#N)=C(SC)SC)c1 | -20% | -22% | -24% | 4µM* | 40µM* | 15µM*
Cc1cccc(Nc2nnc(SCC(=O)Nc3ccccc3[N+](=O)[O-])s2)c1 | u | -12% | -11% | 8% | -24%[59 µM] | -13%
CCN1C(=O)/C(=C\N(C)C)c2ccccc21 | -15% | 9% | -1% | -7% | 10%[59 µM] | -3%
CSc1ccc(C2c3[nH]c4ccccc4c3CCN2C(=O)c2ccnn2C)cc1 (stereo not given) | u | -5% | u | -8% | 40µM* | -10%
CC(NC(=O)CN(C)CC(=O)Nc1ccccc1Br)c1ccccc1 (stereo not given) | 28µM* | -6% | 32µM* | x | -121%[12.7 µM] | -6%
SMILES | JMJD2A Tudor inh | HP1b chromo inh | BAZ2B block | Sfp inh | G9a inh | PLK1 PBD inh
COc1ccc(OC(C)C(=O)N2CCCc3ccccc32)cc1 (stereo not given) | -6% | 39% | 1% | 1% | x | -11%
COc1ccc(/C(O)=C2/C(=O)C(=O)N(c3ncccn3)C2c2ccc(F)cc2)cc1 (stereo not given) | -14% | 38% | -14% | 13% | -47% | -6%
COC(=O)CSc1nnc(-c2sc3cc(OC)ccc3c2Cl)n1C | 9%[57.1 µM] | 27% | -20% | 3% | 6.3µM* | -14%
CCNc1nn2ccccc2c1/C=C(\C#N)C(=O)OCC | -11% | 30% | -3% | 18% | 3% | -14%
CCN(CC)c1ccc(NC(=O)CCS(=O)(=O)c2ccc(Br)cc2)c(C)c1 | 11µM* | 13µM* | 11µM* | 10% | 10µM* | 27µM*
COc1cc(OC)c(CN2CCC(Cc3ccccc3)CC2)cc1Br | 25µM* | 0% | 56µM* | -19% | x | -5%
Cc1cc(C)cc(N2CCn3c2nc2c3c(=O)n(CCc3ccccc3)c(=O)n2C)c1 | -26% | 22% | -15% | x | -20%[59 µM] | x
Cc1ccc(/C=N/NC(=O)Cn2cnc3ccccc32)o1 | -9% | 24% | -26% | -65% | x | -8%
COc1cc(OC)c(OC)cc1/C=C1/C(=O)N=C(N)N1C | -32% | 20% | -17% | 19% | 3% | 21µM*
CCOc1ccccc1N(C)C(=O)c1sc2nc3n(c(=O)c2c1C)CCCC3 | -21% | 97% | 50µM* | x | u | x
COCOc1ccc(Br)cc1C(=O)[C@H]1O[C@H]1c1cccc(OC)c1 | x | x | x | 15% | x | x
Cc1ccc(-c2nc(CN3CCCCC3c3cccc(F)c3)c(C)o2)o1 (stereo not given) | u | -21% | -39% | 4% | 40µM* | 3%
CCn1c(O)c(N=NC(=O)CNC(=O)/C=C/c2ccco2)c2ccccc21 | -23% | 17% | -5% | u | 56µM* | -2%
CCOC(=O)C1=CCC(c2ccccc2)N(S(=O)(=O)c2ccccc2C)C1 (stereo not given) | x | x | x | x | x | -4%
CCOc1ccccc1C1C(C(=O)N2CCCCC2)=C(C)Nc2nc3ccccc3n21 (stereo not given) | -15% | 36% | -2% | x | -32%[59 µM] | x
COCCOC1CCN(C(=O)c2cc(COc3ccc(F)cc3F)on2)CC1 | 2% | 25% | -4% | 13% | -4% | 1%
CCCCOCCCNC(=O)c1cccc(OC)c1 | 7% | 40% | -6% | 6% | 7%[59 µM] | -17%
CCOC(=O)c1ccc(NC(=O)CCn2c(=O)c3cccn3c3cccnc32)cc1 | -2% | 42% | -14% | x | -27%[59 µM] | x
O=C(O)/C(=C\c1ccccc1Cl)c1ccc(S(=O)(=O)N2CCCCC2)s1 | -11% | 34% | -38% | u | u | -12%
Cc1ccc(C2C(=O)c3ccccc3C2=O)cc1 | -15% | 1% | u | 2% | u | -9%
